# From PubChem BioAssay (EPA / NIEHS)
# Records with an inconclusive call do not appear. Calls of active or inactive are those of the source. The calls were made as follows: active = hit-call score of the fitted dose curve at least 0.9, where 1 is the maximum; inconclusive = response in the unintended direction; inactive = score below 0.9.
# Legend:
# [1] = biological target: rat Androgen Receptor (AR), Ar (gene 24208) (UniProt P15207); test: NVS_NR_rAR: NovaScreen (NVS) Nuclear Receptor Binding Assay for rat Androgen Receptor (AR) (AID 2283366)
# Sequence of rat Androgen Receptor (AR), Ar (gene 24208) (P15207 whole entry, looked up): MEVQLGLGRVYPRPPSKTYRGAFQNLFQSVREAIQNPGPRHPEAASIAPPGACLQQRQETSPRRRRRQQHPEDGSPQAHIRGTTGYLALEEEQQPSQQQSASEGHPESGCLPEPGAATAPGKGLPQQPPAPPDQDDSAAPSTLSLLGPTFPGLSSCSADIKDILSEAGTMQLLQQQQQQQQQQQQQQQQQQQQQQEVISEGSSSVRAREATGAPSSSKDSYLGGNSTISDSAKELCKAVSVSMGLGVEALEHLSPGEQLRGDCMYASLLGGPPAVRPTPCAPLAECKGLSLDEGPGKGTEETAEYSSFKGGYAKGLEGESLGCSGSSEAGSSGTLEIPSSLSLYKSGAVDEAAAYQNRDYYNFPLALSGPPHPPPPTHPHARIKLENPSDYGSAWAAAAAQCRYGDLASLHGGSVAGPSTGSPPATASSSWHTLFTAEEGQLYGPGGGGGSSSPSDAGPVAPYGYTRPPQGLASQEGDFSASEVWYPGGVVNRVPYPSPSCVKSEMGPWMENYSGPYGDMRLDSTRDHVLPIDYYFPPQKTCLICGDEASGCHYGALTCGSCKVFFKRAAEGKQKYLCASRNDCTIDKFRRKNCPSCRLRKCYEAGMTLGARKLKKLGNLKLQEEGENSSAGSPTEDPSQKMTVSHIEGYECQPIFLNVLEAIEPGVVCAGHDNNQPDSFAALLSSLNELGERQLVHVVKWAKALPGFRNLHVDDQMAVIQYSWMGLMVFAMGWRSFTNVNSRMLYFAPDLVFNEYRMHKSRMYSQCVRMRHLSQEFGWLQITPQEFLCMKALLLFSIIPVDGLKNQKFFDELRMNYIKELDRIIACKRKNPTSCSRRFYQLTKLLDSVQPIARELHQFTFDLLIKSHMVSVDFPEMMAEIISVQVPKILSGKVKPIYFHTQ
# Summary of the method: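 Actives from a duplicate single-concentration (25 uM) primary run went on to concentration series. Displacement of radioligand was counted by filtration and scintillation, 18 h post-dose, using prostate extracts from testosterone-pretreated rats, with DMSO as baseline.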
# [2] = biological target: guinea pig Sigma Receptor, Non-selective Binding, SIGMAR1 (gene 100135589) (UniProt Q60492); test: NVS_OR_gSIGMA_NonSelective: NovaScreen (NVS) Nuclear Receptor Binding Assay for guinea pig Sigma Receptor, Non-selective Binding (AID 2283367)
# Sequence of guinea pig Sigma Receptor, Non-selective Binding, SIGMAR1 (gene 100135589) (Q60492 whole entry, looked up): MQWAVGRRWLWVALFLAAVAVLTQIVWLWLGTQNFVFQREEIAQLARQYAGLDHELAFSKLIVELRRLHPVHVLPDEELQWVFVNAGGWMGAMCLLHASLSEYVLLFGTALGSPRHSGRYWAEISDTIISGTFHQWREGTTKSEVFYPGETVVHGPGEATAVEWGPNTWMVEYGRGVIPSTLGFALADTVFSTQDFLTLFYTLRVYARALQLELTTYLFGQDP
# Summary of the method: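 Membranes from guinea pig brain incubated with radioligand and test chemical for 1 h, then filtered and scintillation-counted. Duplicate primary testing at 25 uM, with concentration-series follow-up for actives.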
# [3] = test system: guinea pig Dopamine Transporter (DAT), gene 100714898; test: NVS_TR_gDAT: NovaScreen (NVS) Transporter Assay for guinea pig Dopamine Transporter (DAT) (AID 2283369);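 also: active compounds lower bound radioligand signal relative to DMSO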
# Protocol: NVS_TR_gDAT is a biochemical, single-readout assay that uses extracted gene-proteins from Guinea pig striatal membranes in a tissue-based cell-free assay. Measurements were taken 2 hours after chemical dosing in a 48-well plate.NVS_TR_gDAT is one of one assay component(s) measured or calculated from the NVS_TR_gDAT assay. It is designed to make measurements of radioligand binding, a form of binding reporter, as detected with scintillation counting signals by Filter-based radiodetection technology.Data from the assay component NVS_TR_gDAT was analyzed into 1 assay endpoint. This assay endpoint, NVS_TR_gDAT, was analyzed in the positive analysis fitting direction relative to DMSO as the negative control and baseline of activity. […] Furthermore, this assay endpoint can be referred to as a primary readout, because the performed assay has only produced 1 assay endpoint. […]
# Binding assays used specific radioligands (tritiated, iodinated) with non-radioactive competitive displacement ligands in agonist or antagonist protocols (as indicated) and various reference compounds and inhibitors to titrate specific binding to receptors and transporters. Most enzyme assays (CYPs, kinases, phosphatases, proteases, HDACs) used recombinant protein and specific substrates (fluorescence mostly, some colorimetric and radioactive) and inhibitors, followed by a biochemical separation of substrate and product. […]
# [4] = biological target: rat Serotonin Transporter (SERT), Slc6a4 (gene 25553) (UniProt P31652); test: NVS_TR_rSERT: NovaScreen (NVS) Transporter Assay for rat Serotonin Transporter (SERT) (AID 2283375)
# Sequence of rat Serotonin Transporter (SERT), Slc6a4 (gene 25553) (P31652 whole entry, looked up): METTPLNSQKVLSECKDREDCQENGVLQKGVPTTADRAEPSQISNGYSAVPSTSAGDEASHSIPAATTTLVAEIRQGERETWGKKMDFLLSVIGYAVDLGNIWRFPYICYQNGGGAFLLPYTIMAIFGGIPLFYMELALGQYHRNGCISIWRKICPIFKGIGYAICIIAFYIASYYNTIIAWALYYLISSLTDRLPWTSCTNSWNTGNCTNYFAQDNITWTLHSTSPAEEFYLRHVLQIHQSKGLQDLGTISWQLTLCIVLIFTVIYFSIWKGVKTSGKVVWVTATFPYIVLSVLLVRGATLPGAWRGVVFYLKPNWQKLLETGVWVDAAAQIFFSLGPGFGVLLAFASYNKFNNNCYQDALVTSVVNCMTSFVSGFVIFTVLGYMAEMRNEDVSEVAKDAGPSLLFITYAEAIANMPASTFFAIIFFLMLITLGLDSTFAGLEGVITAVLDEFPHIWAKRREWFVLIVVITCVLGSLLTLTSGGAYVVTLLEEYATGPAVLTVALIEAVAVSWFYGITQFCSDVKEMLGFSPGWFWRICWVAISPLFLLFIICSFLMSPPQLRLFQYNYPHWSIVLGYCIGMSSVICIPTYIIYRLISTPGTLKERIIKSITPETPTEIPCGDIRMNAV
# Summary of the method: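 Using rat forebrain membrane SERT, test chemicals compete with a radioligand for 1 hour, and bound counts are taken by filter-based scintillation. Screening starts at 25 uM in duplicate, followed by concentration series for actives.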
smiles,measurement,setting,value
CC(C)c1ccc2c(C(C)C)cc(C(C)C)c(S(=O)(=O)O)c2c1,AC50,[1],7.33 µM (active)
Oc1ccc(Cl)cc1Cc1cc(Cl)ccc1O,AC50,[1],1.42 µM (active)
CCCCCCCCCCCCCCCC[N+](C)(C)CC,AC50,[2],1.23 µM (active)
S=C(NC1CCCCC1)NC1CCCCC1,AC50,[2],5.93 µM (active)
c1ccc2c(c1)ccc1ncccc12,AC50,[3],34.7 µM (active)
COc1ccc2nc(N)sc2c1,outcome,[3],inactive
CC(C)(c1cc(Br)c(OCCO)c(Br)c1)c1cc(Br)c(OCCO)c(Br)c1,AC50,[4],2.88 µM (active)
